Compounds with a hit are over-represented: about 2.1% of the library has one in this group of screens.
PrP 5UTR inh – inhibition of PrP 5' UTR reporter expression; cell-based PrP 5' UTR mRNA reporter, plate reader; inhibition, % (test concentration not listed); 0.35% of 340,000 active; AID 488862; in the data active means inhibition above about 52%; further: 0 = median of the neutral control wells
ugtP null kill – growth inhibition of S. aureus ugtP deletion strain. S. aureus RN4220 ugtP deletion, OD600 growth, 16 h. growth inhibition, % (concentration not given with the values). 0.54% of 330,000 active. AID 1259309; in the data active means growth inhibition above about 68%;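 further: plate controls were untreated wells for no effect and antibiotic for full effect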
CCHF vOTU inh – blocks the CCHF virus ovarian tumor domain protease. CCHFV vOTU protease, Pep-AMC fluorescence. inhibition, % at 11.5 µM. 0.55% of 370,000 active; in the data active means inhibition above about 30%; further: 0% = vehicle wells with enzyme and 100% = no enzyme wells
PrPC surface inh – inhibitors of human cell surface prion protein PrPC; 0.43% of 370,000 active; TR-FRET read-out; inhibition, % at 13.8 µM; AID 720596; in the data active means inhibition above about 24%; further: 0% = median of the test wells and 100% = reference compound wells
PfHsp40 rescue – compounds rescuing yeast from Plasmodium falciparum HSP40 toxicity; S. cerevisiae expressing PfHsp40, growth rescue, ATP luminescence; growth rescue, % at 12.5 µM; 0.68% of 340,000 active; AID 504582; in the data active means growth rescue above about 28%, passing the limit was not always enough;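 further: yeast W303a lacking pdr1 and pdr3 grown in galactose medium; growth measured after three days at 30 °C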
Sa RN4220 lethal – S. aureus RN4220 growth inhibition | OD600, 16 h | inhibition, % (no concentration beside the values) | 0.33% of 330,000 active; in the data active means inhibition above about 85%;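 further: plate controls were untreated cells for no effect and reference antibiotic for full effect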
Starred values were filed as active, the others as inactive; nt = no result given.

SMILES	PrP 5UTR inh	ugtP null kill	CCHF vOTU inh	PrPC surface inh	PfHsp40 rescue	Sa RN4220 lethal
COc1cc(/C=N/NC(=O)c2cnccn2)cc(OC)c1OC	-19	nt	7	-8	66*	nt
CN(C)CCCCCCCCCCC(=O)C=NO	nt	15	nt	nt	nt	2
COc1cc(CCCN2C(=O)C(=O)NCC2C(C)O)cc(OC)c1OC (stereo unspecified)	nt	-4	nt	nt	nt	7
O=C(c1ccco1)[C@@H]1[C@@H]2C(=O)N(c3ccccc3)C(=O)[C@@H]2C2c3ccccc3C=CN21 (stereo partly specified)	-29	-2	96*	-3	-2	5
CCCNC(=S)N1CCN(c2nc(C)nc3sc4c(c23)CCCC4)CC1	-21	4	5	-3	32*	-7
COc1ccc(C(=O)NC(=S)NNC(=O)[C@H]2C[C@@H]2c2ccccc2)cc1OC	-4	4	13	0	66*	30
CCc1ccc(S(=O)(=O)/N=C2\C=C(Nc3ccc(O)cc3)C(=O)c3ccccc32)cc1	-22	nt	nt	nt	4	nt
O=C(CSc1ccc(-c2ccccn2)nn1)N1CCCc2ccccc21	42	3	-8	-2	473*	10
Cc1ccc(-c2nn(-c3ccccc3)cc2C=NO)cc1	nt	-1	nt	nt	nt	1
COc1cccc(Oc2cncnc2-c2ccc(OC)cc2O)c1	-5	-5	25	9	56*	0
CC(C)[C@H](CN1CCC[C@H]1CN1C(N)=NC[C@@H]1Cc1ccccc1)N1C[C@@H](Cc2ccccc2)N(CCc2ccc(Cl)c(Cl)c2)C1=N	3	nt	nt	nt	35*	nt
NS(=O)(=O)c1ccc(N2N=C(c3ccc(Br)cc3)CC2c2ccc(F)cc2)cc1 (stereo unspecified)	-33	45	-84	1	-1	98*
CC(=O)OCC(=O)Nc1ccc([N+](=O)[O-])cc1Cl	-12	3	0	-21	-1	3
COc1ccccc1C=NNC(=S)Nc1cccnc1	nt	-1	nt	nt	nt	1
CN(Cc1ccccc1)C(=O)c1ccccc1C(=O)OCC(=O)N(Cc1ccccc1)C(C)(C)C	nt	-6	12	-13	2	3
C=CCCC(Cc1ccc(F)cc1)C(=O)OCCNC(=O)C(CC=C)CC(=O)N(CCO)Cc1ccccc1 (stereo unspecified)	nt	-2	nt	nt	nt	-3
O=C(SCc1c(O)c2ccccc2oc1=O)c1ccccc1	nt	nt	5	-2	nt	nt
O=C(NCC1CCCO1)c1cccc2c1C(=O)c1ccc(-c3ccc(F)cc3OCc3ccccc3)cc1S2(=O)=O (stereo unspecified)	nt	-8	nt	nt	nt	1
COC(=O)C1CC2CCC(O)CC2N1Cc1ccccc1OC(=O)c1cccs1 (stereo unspecified)	nt	0	nt	nt	nt	2
N=C1CCCN1CC(=O)c1ccc(Br)cc1	-11	3	1	1	46*	1
Cc1cccc(Nc2nc(-c3sc(C)nc3C)cs2)c1	-45	90*	6	-2	1	-7
CCN1C(=O)CC(N2CCC(C(=O)OC)CC2)C1=O (stereo unspecified)	-24	-1	-1	-4	8	0
CC1CC=CC2C1C(=O)N(Cc1ccccc1)C2c1ccc2ccccc2c1Br (stereo unspecified)	nt	97*	nt	nt	nt	88*
CCOC(=O)C1=NN(c2ccccc2)C(=O)/C1=C\c1ccc(N(C)C)cc1	-5	-3	22	4	81*	-6
Cc1ccc(C(=O)NNC(=S)NC(=O)COc2ccccc2)cc1	-47	92*	-6	-1	5	88*
SMILES	PrP 5UTR inh	ugtP null kill	CCHF vOTU inh	PrPC surface inh	PfHsp40 rescue	Sa RN4220 lethal
C#CCOCCOCCOCCNc1nc(N2CCN(C(=O)C(Cc3ccc(O)cc3)n3cc(C(N)CC(C)C)nn3)CC2)nc(N2CCN(C(=O)C(C(C)CC)n3cc(C(N)CO)nn3)CC2)n1 (stereo unspecified)	nt	-3	nt	nt	nt	2
CCOC(=O)c1c(NS(=O)(=O)Cc2ccccc2)sc2c1CCCC2	-12	-19	11	2	0	12
Cc1nnc(SCSc2nnc(C)s2)s1	-23	-4	13	-2	-1	-7
O=c1cc(CSc2ccc(Cl)cc2)nc(-c2ccccn2)[nH]1	21	nt	2	13	325*	nt
O=C(c1cc2ccccc2o1)N(Cc1ccco1)Cc1cccs1	-8	17	0	-8	165*	4
O=C(Nc1cc(Cl)cc(Cl)c1)C1CCCC1	-37	18	10	12	70*	-7
C=C1C(=O)OC2CC(C)C3C4OC4C(=O)[C@@]3(C)C(O)C12 (stereo partly specified)	nt	9	nt	nt	nt	17
NC1C2CN(c3nc4c(cc3F)c(=O)c(C(=O)O)cn4-c3ccc(F)cc3F)CC12 (stereo unspecified)	-8	98*	nt	nt	1	100*
Oc1ccc(Br)cc1C=NN1CCN(Cc2cccc3ccccc23)CC1	nt	0	nt	nt	nt	-1
COc1cc(/C=C2\SC(=S)N(NS(=O)(=O)c3ccccc3)C2=O)cc(OC)c1OC	-17	2	8	-12	41*	15
COc1ccc(C(=O)NC(=S)NNC(=O)c2c(-c3ccccc3)noc2C)cc1OC	-14	22	3	1	31*	35
COc1ccccc1N(N=C1Sc2ccccc2C1=O)C(C)=O	nt	-4	nt	nt	nt	7
CCOC(=O)c1c(CC(C)C)csc1N=CC1=C(O)CCCC1=O	nt	-1	nt	nt	nt	6
CCc1nc(SCc2nc3ccccc3[nH]2)c2oc3ccccc3c2n1	-22	8	-6	-1	41*	11
COc1cccc2[nH]c3c(N4CCCCC4)ncnc3c12	-18	-10	-12	-1	2	5
COc1cc(OC)cc(C(=O)NNC(=O)c2ccccn2)c1	-67	-5	5	25*	-2	3
Cc1cc(C)c(S(=O)(=O)N=C2C=C(Sc3ncn[nH]3)C(=O)c3ccccc32)cc1C	nt	-7	nt	nt	nt	29
CC1=C(C(=O)O)N2C(=O)C(NC(=O)c3nn(C)cc3[N+](=O)[O-])C2SC1 (stereo unspecified)	-28	12	-1	-2	19	11
CN(C)S(=O)(=O)Oc1cccc(C(=O)Nc2ccc(Cl)c(Cl)c2)c1	-110	-13	6	23	233*	-3
Cc1nn(-c2cccc(Cl)c2)c2c1C(c1ccncc1)C(C#N)=C(N)O2 (stereo unspecified)	-26	3	20	-7	1	4
O=C(Nc1nc(-c2ccc(Cl)s2)cs1)c1ccccc1	-37	94*	17	2	1	6
C=C(C)C(=O)N1CC2(CC(c3cccc(NC(=O)CCCCC)c3)=NO2)CC1C(N)=O (stereo unspecified)	nt	0	nt	nt	nt	5
C=C1C(=O)OC2C1C(OC(=O)CC(=O)OC1CC(C)C3C=CC(=O)[C@@]3(C)C3OC(=O)C(=C)C13)CC(C)C1C=CC(=O)[C@]12C (stereo partly specified)	nt	6	nt	nt	nt	8
CCOc1ccc(N2CSC3=C(C#N)C(c4ccco4)CC(=O)N3C2)cc1 (stereo unspecified)	nt	6	23	-9	-1	0
c1ccc(-c2nnnn2-c2ccccc2)cc1	-13	0	-3	-5	-2	4
CC(C)n1c(C=CC(O)CC(O)CC(=O)O)c(-c2ccc(F)cc2)c2ccccc21 (stereo unspecified)	nt	-8	nt	nt	nt	6
